Imprint erasure: qHTS Assay for Compounds that Induce Erasure of Genomic Imprints | AID 1948, 2009 | Potency, µM (series often up to 60.7 µM), without a hit: top-dose activity change, positive = activation, hits mostly activators | hit rate 0.02% among 110,000 | mouse ES Peg3-LacZ reporter, beta-gal luminescence, 40 h; further: potency means the concentration at half of the fitted maximal effect
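Each well holds 300 Peg3LacZ-Neo (maternal) female ES cells incubated 40 h at 37C, 5% CO2. LacZ is measured by BetaGlo luminescence, with AC50 and maximum efficacy derived from dose-response curves.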
p53ts 32C kill: qHTS Screen for Compounds that Selectively Target Cancer Cells with p53 Mutations: Cytotoxicity of p53ts Cells at the Permissive Temperature; AID 924, 2007; hit rate 0.93% among 130,000; H1299-p53A138V at 32C, ATP luminescence viability, 24 h; Potency, µM (highest dose often 46.1 µM), for the others: at the highest dose activity change, negative = cytotoxicity, usual class: cytotoxic;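 further: potency means the concentration at half of the fitted maximal effect; 0% = DMSO and -100% = full killing by reference compound; nearly all actives have a fitted effect of over 55% in size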
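Viability by ATPlite luminescence after 24 h compound treatment (up to 46 uM) at the permissive 32C. Cells are H1299 carrying p53 A138V. Scale runs from DMSO basal to 100 uM tamoxifen as full kill; AC50 from Hill fits.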
HBB splice mod: qHTS Assay for Modulators of Hemoglobin Beta Chain Splicing; Potency, µM (highest dose often 46.1 µM), without a hit: at the highest dose activation, most hits filed as activators; hit rate 0.06% among 65,000; HBB splicing reporter cell assay, activation; EGFP reporter with mutant IVS2-654 intron; response scale: normalised to 500 nM splice-correcting PNA; further: potency means the concentration at half of the fitted maximal effect; 0% is about no effect
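HeLa cells stably expressing EGFP interrupted by mutant beta-globin intron 2 (IVS2-654), 500/well in 2% FCS. Treated with compound for 2 days at 37C. Splicing correction scored as total well GFP intensity (488 nm excitation, 500-520 nm emission); 500 nM antisense PNA served as control.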
Ub-GFP proteasome: Ubiquitin-GFP Assay; Ubiquitin-GFP reporter cells, proteasome inhibition, GFP fluorescence; response scale: untreated = 0%, 10 µM MG-132 = 100%; Potency, µM (series often up to 45.9 µM), for the others: top-dose activation (GFP accumulation), usual class: activators; 67,000 tested, under 10 active; AID 526, 2006; active means well fitted activation curve with a large enough effect, not every such curve was filed as active; inconclusive means small, poorly fitted or top-dose-only effect, or another doubt; inactive means no such curve, though single readings can be large or run the other way; further: potency means the concentration at half of the fitted maximal effect
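U2OS cells expressing ubiquitin(G76V)-GFP, seeded overnight in 0.5% FBS medium, then treated 4 hr at 37 C across 46 uM to 2.9 nM. GFP-positive cells counted by laser cytometry (488 ex/515 em); %activity scaled between basal and 10 uM MG-132.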
p53ts 39C kill: qHTS Screen for Compounds that Selectively Target Cancer Cells with p53 Mutations: Cytotoxicity of p53ts Cells at the Nonpermissive Temperature. H1299-p53A138V viability at 39C, ATP luminescence, 24 h. hit rate 1.5% among 130,000. Potency, µM (titrated, usually from 46.1 µM), for inactives: at the highest dose activity change, negative = cell killing, most hits filed as cytotoxic. AID 902, 2007; further: potency means the concentration at half of the fitted maximal effect; on the % scale 0 is the no-effect control and ±100 the full control effect; nearly all actives have a fitted effect of over 55% in size
GFP derepression: qHTS Assay for Epigenetic Modulators. mouse C127i GFP locus derepression, cytometry, 30 h. Potency, µM (top dose mostly 46.1 µM), for the others: at the highest dose GFP derepression (activation). AID 597, 2007. hit rate 0.09% among 68,000; further: % of control where 0% means no effect
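Derepression screen: silenced CMV-GFP reporter in murine C127i cells, 30 h compound incubation at 37 C, washed cells imaged by laser-scanning cytometer to enumerate GFP-expressing objects of 20 to 120 um.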
Active calls of the source: *; [ ] = remark or other dose. Sampled rows, rich in hits. Any-hit rate of the full collection: about 1.6%. Unless noted, the call rests on the fitted dose curve; in most records, active means well fitted curve in the direction sought with a large enough effect; inconclusive means small, poorly fitted or top-dose-only effect, or another doubt; inactive means no such curve, though single readings can be large; an effect the other way counts as inactive or inconclusive.

Screening CN(C)/C=C1/Sc2ccccc2C1=O returned p53ts 32C kill -2% and p53ts 39C kill 6%.
`CC(=O)NCC(=O)OCC(=O)c1ccc(C)cc1` gave Imprint erasure -9%, p53ts 32C kill 1%, HBB splice mod -1%, Ub-GFP proteasome -3%, p53ts 39C kill 4% and GFP derepression -2%.
Screening c1ccc(-c2noc(-c3ccncc3)n2)nc1 returned Imprint erasure -92%, p53ts 32C kill inconclusive, HBB splice mod -4%[0.0738 µM], Ub-GFP proteasome 26%[9.17 µM], p53ts 39C kill inconclusive and GFP derepression -3%.
For O=C(OCC1OC(OC(=O)c2cc(O)c(O)c(OC(=O)c3cc(O)c(O)c(O)c3)c2)[C@@H](OC(=O)c2cc(O)c(O)c(OC(=O)c3cc(O)c(O)c(O)c3)c2)C(OC(=O)c2cc(O)c(O)c(OC(=O)c3cc(O)c(O)c(O)c3)c2)C1OC(=O)c1cc(O)c(O)c(OC(=O)c2cc(O)c(O)c(O)c2)c1)c1cc(O)c(O)c(OC(=O)c2cc(O)c(O)c(O)c2)c1 (stereo not given in full) the results were Imprint erasure -83%, p53ts 32C kill 10µM* and p53ts 39C kill 6.3µM*.
`C=CCn1c(/N=C/c2ccc(N(C)C)cc2)nc2ccccc21` gave Imprint erasure -10%, p53ts 32C kill 10%, HBB splice mod 1%, Ub-GFP proteasome 8%, p53ts 39C kill -6% and GFP derepression -1%.
For CCCn1c(Nc2nc3ccccc3n2C)nc2ccccc21 the results were Imprint erasure -38%, p53ts 32C kill inconclusive, HBB splice mod 6%[0.369 µM], Ub-GFP proteasome -8%, p53ts 39C kill 10µM* and GFP derepression 11%.
Clc1ccccc1Cc1cn2cc(-c3ccccc3)nc2s1 was read as Imprint erasure -19%[10.9 µM], p53ts 32C kill inconclusive and p53ts 39C kill 3.2µM*.
`O=C(NCCc1nc2ccccc2n1CCCOc1ccc(Cl)cc1)C1CCCCC1` gave Imprint erasure -5%[10.9 µM], p53ts 32C kill inconclusive and p53ts 39C kill 16µM*.
Screening O=c1c(CCc2ccccc2)nc2cnc(N3CCNCC3)nc2n1CCc1ccccc1 returned p53ts 32C kill 13µM*, HBB splice mod -2%, Ub-GFP proteasome 4%, p53ts 39C kill 10µM* and GFP derepression 0%[9.22 µM].
Fc1ccc(Cc2cn3cc(-c4ccc(Cl)cc4)nc3s2)cc1 was read as Imprint erasure -7%[10.9 µM], p53ts 32C kill inconclusive and p53ts 39C kill -10%.
O=C(COc1ccc(Cl)cc1)Nc1ccc2nc(SCC(=O)N3CCCC3)sc2c1 was read as Imprint erasure -11%[10.9 µM], p53ts 32C kill -6% and p53ts 39C kill 4%.
`O=C(COc1ccc([N+](=O)[O-])cc1)NCC1(N2CCOCC2)CCCCC1` gave Imprint erasure -4%[10.9 µM], p53ts 32C kill -1% and p53ts 39C kill 6%.
Screening COc1ccc(C2CC(=O)c3c(O)cc(O)cc3O2)cc1O (stereo not given) returned Imprint erasure -36%, p53ts 32C kill 22% and p53ts 39C kill 42%.
Cc1cc(N2CCN(C)CC2)nc2ccc(NC(=O)c3ccc(C(C)(C)C)cc3)cc12 was read as Imprint erasure -19%[10.9 µM], p53ts 32C kill 16µM* and p53ts 39C kill 20µM*.
`CCc1ccc(C(=O)c2cn(CC(=O)Nc3ccc(F)cc3)c3ccc(OC)cc3c2=O)cc1` gave Imprint erasure -11%[10.9 µM], p53ts 32C kill -13% and p53ts 39C kill -9%.
Screening CCc1ccccc1N1CC(c2nc3ccccc3n2CCOc2ccc(Cl)c(C)c2)CC1=O (stereo not given) returned Imprint erasure -10%[10.9 µM], p53ts 32C kill inconclusive and p53ts 39C kill 32µM*.
`CCN(CC)CCNC(=O)c1ccc2c(=O)n3nc(Nc4cccc(Cl)c4C)sc3nc2c1` gave Imprint erasure -4%[10.9 µM], p53ts 32C kill inconclusive and p53ts 39C kill 20µM*.
